39 molecules from PubChem BioAssay (NCATS) can be followed below.

Records with an inconclusive call do not appear. Entries that show only a call come without a potency. Active and inactive are the calls of the source. The call rests on the fitted dose curve; in most records, active means well fitted inhibition curve with a large enough effect; inconclusive means small, poorly fitted or top-dose-only effect; inactive means flat fitted curve, though single readings scatter.
Potency means the concentration at half of the fitted maximal effect.

One test deals with MKL-2. Description: qHTS assay to identify novel small-molecules to repurpose for Merkel cell carcinoma treatment (AID 1296009). Further: nearly all actives have a fitted effect of over 60% in size. As to conditions: MCC and control cell lines, CellTiter-Glo viability, 72 h; series mostly up to 46 µM; activity change, negative = cytotoxicity: at the top concentration. An outline of the steps:
(§1)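 After compound transfer in DMSO, plates were kept 72 hr at 37 degree celsius. Luminescent ATP signal from CellTiter-Glo served as viability measure, normalized against DMSO and no-cell controls.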
In general terms: Quantitative high-throughput screening tests each substance at several concentrations.
On to `C#Cc1ccc(-c2ccccc2F)cc1`, for which the “activity change, negative = cytotoxicity” value was 2.13% (inactive).

Regarding `Cn1c(=O)c2c(ncn2CC(=O)O)n(C)c1=O`, the “activity change, negative = cytotoxicity” value was 13.4% (inactive).

Regarding `CC(=O)N1CCN(c2ccc(O)cc2)CC1`, the Potency was 7.5 µM (active).

For `Cc1cc(=O)oc2cc(O[C@@H]3SC[C@@H](O)[C@H](O)[C@H]3O)ccc12`, the “activity change, negative = cytotoxicity” value is 4.65% (inactive).

Turning to `CC(=O)N(CC(O)CO)c1c(I)c(C(=O)NCCO)c(I)c(C(=O)NCC(O)CO)c1I` (stereo not drawn), the “activity change, negative = cytotoxicity” value is 20.4% (inactive).

In the case of `O=C(OCC(COC(=O)c1cccnc1)(COC(=O)c1cccnc1)COC(=O)c1cccnc1)c1cccnc1`, the “activity change, negative = cytotoxicity” value is 0.749% (inactive).

For the molecule `CN(C)CCN(Cc1ccsc1)c1ccccn1`, the “activity change, negative = cytotoxicity” value is 2.22% (inactive).

In the case of `C#CC(C)(CC)OC(=O)c1ccccc1C(=O)O` (stereo not drawn), the “activity change, negative = cytotoxicity” value is 20.9% (inactive).

As to `COC(=O)c1cc(Cl)c(NC(C)=O)cc1OC`, the “activity change, negative = cytotoxicity” value was 11.9% (inactive).

With `CCOC(=O)CN1CCCC1=O`, the “activity change, negative = cytotoxicity” value is 10.5% (inactive).

`COc1ccccc1OCC1CNC(=O)O1` (stereo not drawn): the “activity change, negative = cytotoxicity” value was 13.5% (inactive).

In the case of `C[C@]12CCC(=O)C=C1CC[C@@H]1[C@@H]2[C@@H](O)C[C@@]2(C)[C@H]1CC[C@]2(O)C(=O)COC(=O)CCC(=O)O`, the “activity change, negative = cytotoxicity” value is -7.53% (inactive).

For `OCCOCCN1CCN(C(c2ccccc2)c2ccc(Cl)cc2)CC1` (stereo not drawn), the “activity change, negative = cytotoxicity” value was -2.22% (inactive).

On to `CCCCOC(=O)CCCCCCCCC(=O)OCCCC`, for which the “activity change, negative = cytotoxicity” value was 19.9% (inactive).

Consider `CCCCCC1Nc2cc(C(F)(F)F)c(S(N)(=O)=O)cc2S(=O)(=O)N1` (stereo not drawn), for which the “activity change, negative = cytotoxicity” value was 21.7% (inactive).

Take `CN1CCC(=C2c3ccccc3CCc3cccnc32)CC1`: the “activity change, negative = cytotoxicity” value is 2.66% (inactive).

Take `CSCC[C@H](NC(=O)[C@H](Cc1c[nH]c2ccccc12)NC(=O)CCNC(=O)OC(C)(C)C)C(=O)N[C@@H](CC(=O)O)C(=O)N[C@@H](Cc1ccccc1)C(N)=O`: the “activity change, negative = cytotoxicity” value was 6.21% (inactive).

As to `CCCc1c2oc(C(=O)O)cc(=O)c2cc2c(=O)cc(C(=O)O)n(CC)c12`, the “activity change, negative = cytotoxicity” value is 1.44% (inactive).

Consider `CCC(=O)Oc1ccc2c(c1)CC[C@@H]1[C@@H]2CC[C@@]2(C)[C@H]1C[C@@H](OC(=O)CC)[C@@H]2OC(=O)CC`, for which the “activity change, negative = cytotoxicity” value is -27.1% (inactive).

Consider `CCC(CN)=C(c1ccccc1)c1ccccc1`, for which the “activity change, negative = cytotoxicity” value was -28.2% (inactive).

For the molecule `COc1ccc2nc(SCc3ncc(C)c(OC)c3C)[nH]c2c1`, the “activity change, negative = cytotoxicity” value is -8.04% (inactive).

`N#CC1(c2ccc(F)cc2)CCC(=O)CC1`: the “activity change, negative = cytotoxicity” value was 9.92% (inactive).

`Cc1cc(CCCOc2c(C)cc(-c3noc(C(F)(F)F)n3)cc2C)on1`: the “activity change, negative = cytotoxicity” value is -19.3% (inactive).

With `NS(=O)(=O)c1cc(C(=O)NN2C[C@H]3[C@H]4CCC(C4)[C@H]3C2)ccc1Cl`, the “activity change, negative = cytotoxicity” value is 6.97% (inactive).

With `O=C(CCCl)NCc1ccccc1`, the “activity change, negative = cytotoxicity” value is 4.26% (inactive).

For the molecule `CCCCC(O)/C=C(C)/C=C/C=C/C(=O)N1CCCC1=O` (stereo not drawn), the “activity change, negative = cytotoxicity” value was -15.8% (inactive).

Take `CC(C)(C)NCC(O)COc1ccccc1OCC1CCCO1` (stereo not drawn): the “activity change, negative = cytotoxicity” value was 13.4% (inactive).

As to `Clc1ccc2c(c1)Nc1ccccc1S2`, the “activity change, negative = cytotoxicity” value is -3.59% (inactive).

With `O=c1[nH]c2ccccc2c(=O)n1CCCl`, the “activity change, negative = cytotoxicity” value was 0.297% (inactive).

With `CCNC(=O)NCCCOc1cccc(CN2CCCCC2)c1`, the “activity change, negative = cytotoxicity” value is -13.2% (inactive).

Consider `O=C1CC2(CCCC2)CC(=O)N1`, for which the “activity change, negative = cytotoxicity” value was 18.2% (inactive).

As for `CCCc1ncc(C(=O)O)s1`, the “activity change, negative = cytotoxicity” value was 11.9% (inactive).

For the molecule `CCOC(=O)c1ccc(NC(=O)CN2CCCCC2)cc1`, the “activity change, negative = cytotoxicity” value is 4.45% (inactive).

For `CCCCN(CCCC)C(C(N)=O)c1ccc(OC)cc1` (stereo not drawn), the “activity change, negative = cytotoxicity” value was 14.3% (inactive).

Take `Cc1coc2ccccc2c1=O`: the “activity change, negative = cytotoxicity” value was 18.5% (inactive).

On to `COC(=O)c1cc(S(N)(=O)=O)ccc1OC`, for which the “activity change, negative = cytotoxicity” value was 1.29% (inactive).

As for `CC(=O)Nc1ccc(S(=O)(=O)Nc2cc(C)on2)cc1`, the “activity change, negative = cytotoxicity” value is 11.7% (inactive).

Regarding `CCn1ccc(NS(=O)(=O)c2ccc(N)cc2)nc1=O`, the “activity change, negative = cytotoxicity” value was 7.82% (inactive).

Turning to `OCCCc1ccccc1`, the “activity change, negative = cytotoxicity” value was 11.8% (inactive).

In the next test the test system is NIH3T3. The test is described as above. As to conditions: MCC and control cell lines, CellTiter-Glo viability, 72 h; at 44.8 µM (top of the series) unless noted. A digest of the protocol: as §1
In the case of `C#Cc1ccc(-c2ccccc2F)cc1`, the result was inactive.

`Cn1c(=O)c2c(ncn2CC(=O)O)n(C)c1=O`: the molecule was called inactive.

In the case of `CC(=O)N1CCN(c2ccc(O)cc2)CC1`, the outcome was inactive.

As for `Cc1cc(=O)oc2cc(O[C@@H]3SC[C@@H](O)[C@H](O)[C@H]3O)ccc12`, the molecule was called inactive.

Turning to `CC(=O)N(CC(O)CO)c1c(I)c(C(=O)NCCO)c(I)c(C(=O)NCC(O)CO)c1I` (stereo not drawn), the outcome was inactive.

Consider `O=C(OCC(COC(=O)c1cccnc1)(COC(=O)c1cccnc1)COC(=O)c1cccnc1)c1cccnc1`, for which the molecule was classed as inactive.

Turning to `CN(C)CCN(Cc1ccsc1)c1ccccn1`, the molecule was called inactive.

As to `C#CC(C)(CC)OC(=O)c1ccccc1C(=O)O` (stereo not drawn), the molecule was called inactive.

For `COC(=O)c1cc(Cl)c(NC(C)=O)cc1OC`, the molecule was called inactive.

On to `CCOC(=O)CN1CCCC1=O`, for which the molecule was called inactive.

As for `COc1ccccc1OCC1CNC(=O)O1` (stereo not drawn), the molecule was called inactive.

As to `C[C@]12CCC(=O)C=C1CC[C@@H]1[C@@H]2[C@@H](O)C[C@@]2(C)[C@H]1CC[C@]2(O)C(=O)COC(=O)CCC(=O)O`, the result was inactive.

Turning to `OCCOCCN1CCN(C(c2ccccc2)c2ccc(Cl)cc2)CC1` (stereo not drawn), the molecule was classed as inactive.

As to `CCCCOC(=O)CCCCCCCCC(=O)OCCCC`, the call was inactive.

As to `CCCCCC1Nc2cc(C(F)(F)F)c(S(N)(=O)=O)cc2S(=O)(=O)N1` (stereo not drawn), the call was inactive.

As for `CN1CCC(=C2c3ccccc3CCc3cccnc32)CC1`, the call was inactive.

With `CSCC[C@H](NC(=O)[C@H](Cc1c[nH]c2ccccc12)NC(=O)CCNC(=O)OC(C)(C)C)C(=O)N[C@@H](CC(=O)O)C(=O)N[C@@H](Cc1ccccc1)C(N)=O`, the call was inactive.

With `CCCc1c2oc(C(=O)O)cc(=O)c2cc2c(=O)cc(C(=O)O)n(CC)c12`, the result was inactive.

Take `CCC(=O)Oc1ccc2c(c1)CC[C@@H]1[C@@H]2CC[C@@]2(C)[C@H]1C[C@@H](OC(=O)CC)[C@@H]2OC(=O)CC`: the outcome was inactive.

Consider `CCC(CN)=C(c1ccccc1)c1ccccc1`, for which the molecule was classed as inactive.

Consider `COc1ccc2nc(SCc3ncc(C)c(OC)c3C)[nH]c2c1`, for which the result was inactive.

As for `N#CC1(c2ccc(F)cc2)CCC(=O)CC1`, the outcome was inactive.

`Cc1cc(CCCOc2c(C)cc(-c3noc(C(F)(F)F)n3)cc2C)on1`: the molecule was called inactive.

In the case of `NS(=O)(=O)c1cc(C(=O)NN2C[C@H]3[C@H]4CCC(C4)[C@H]3C2)ccc1Cl`, the result was inactive.

As for `O=C(CCCl)NCc1ccccc1`, the outcome was inactive.

In the case of `CCCCC(O)/C=C(C)/C=C/C=C/C(=O)N1CCCC1=O` (stereo not drawn), the outcome was inactive.

As for `CC(C)(C)NCC(O)COc1ccccc1OCC1CCCO1` (stereo not drawn), the molecule was classed as inactive.

As to `Clc1ccc2c(c1)Nc1ccccc1S2`, the call was inactive.

Take `O=c1[nH]c2ccccc2c(=O)n1CCCl`: the result was inactive.

In the case of `CCNC(=O)NCCCOc1cccc(CN2CCCCC2)c1`, the molecule was called inactive.

In the case of `O=C1CC2(CCCC2)CC(=O)N1`, the outcome was inactive.

For the molecule `CCCc1ncc(C(=O)O)s1`, the molecule was classed as inactive.

Turning to `CCOC(=O)c1ccc(NC(=O)CN2CCCCC2)cc1`, the outcome was inactive.

`CCCCN(CCCC)C(C(N)=O)c1ccc(OC)cc1` (stereo not drawn): the molecule was called inactive.

For `Cc1coc2ccccc2c1=O`, the outcome was inactive.

For the molecule `COC(=O)c1cc(S(N)(=O)=O)ccc1OC`, the call was inactive.

As for `CC(=O)Nc1ccc(S(=O)(=O)Nc2cc(C)on2)cc1`, the molecule was classed as inactive.

Consider `CCn1ccc(NS(=O)(=O)c2ccc(N)cc2)nc1=O`, for which the outcome was inactive.

Turning to `OCCCc1ccccc1`, the call was inactive.
